Source: PubChem
HSP90 refold inh: blocks HSP90-mediated luciferase refolding in reticulocyte lysate. Rabbit reticulocyte lysate, luciferase refolding luminescence, 3 h. hit rate 0.91% among 290,000. inhibition, % at 5.6 µM. AID 1789;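 active = inhibition above the screen-wide mean plus 3 SD, computed separately per campaign, cut at about 16% in these data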;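 also: inhibitors lower the luminescence because luciferase stays unfolded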
SENP8 block-1: SENP8 protease inhibition; purified SENP8, Z-RLRGG-aminoluciferin cleavage, luminescence; Q96LD8; inhibition, % at 10 µM; hit rate 1.2% among 330,000; in the data active = inhibition above about 50%
SENP7 block: SENP7 protease inhibition. recombinant SENP7, Z-RLRGG-aminoluciferin luminescence, 40 min. Q9BQF6. inhibition, % at 5 µM. hit rate 1.5% among 330,000;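 active = inhibition above about 50% at the single test dose, limit read from the data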
Target sequence (Q9BQF6 706-1050 limits assumed): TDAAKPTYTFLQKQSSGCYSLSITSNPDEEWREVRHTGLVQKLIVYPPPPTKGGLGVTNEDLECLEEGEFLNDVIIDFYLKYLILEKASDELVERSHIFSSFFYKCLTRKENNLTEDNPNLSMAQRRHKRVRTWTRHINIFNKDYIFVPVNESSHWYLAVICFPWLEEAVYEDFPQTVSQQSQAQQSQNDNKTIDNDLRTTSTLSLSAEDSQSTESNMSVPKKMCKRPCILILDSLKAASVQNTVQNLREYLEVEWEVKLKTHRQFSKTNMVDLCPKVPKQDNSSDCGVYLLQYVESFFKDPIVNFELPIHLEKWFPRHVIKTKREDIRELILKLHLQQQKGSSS
SENP8 block-2: blocks human SENP8 cleavage of Nedd8 substrate | hit rate 0.64% among 360,000 | inhibition, % at 20 µM | Q96LD8 | recombinant SENP8, Nedd8 substrate fluorescence; in the data active = inhibition mostly above about 40%, no sharp cut-off; inactive = mostly below about 27%
SENP6 block: inhibitors of human SENP6 protease. Q9GZR1. Recombinant SENP6 catalytic domain, aminoluciferin luminescence. inhibition, % at 10 µM. hit rate 1.8% among 330,000. AID 2599;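 active = inhibition above about 50% at the single tested dose, limit read from the data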
SENP8 confirm: confirmation of human SENP8 protease inhibitors | Recombinant SENP8, Z-RLRGG-aminoluciferin luminescence, 60 min | AID 488912 | inhibition, % at 12.5 µM | shares compounds with SENP7 block | hit rate 40% among 6,200;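 active = mean inhibition across replicates above about 50%, limit read from the data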
SENP6 conf: confirmation of human SENP6 protease inhibitors; shares compounds with SENP7 block; recombinant SENP6, Z-RLRGG-aminoluciferin luminescence; inhibition, % at 12.5 µM; hit rate 58% among 6,200
SENP7 conf: human SENP7 inhibition, confirmed | recombinant SENP7, Z-RLRGG-aminoluciferin luminescence, 40 min | inhibition, % at 12.5 µM | hit rate 69% among 6,200 | shares compounds with SENP7 block
Casp3 SENP sel: caspase-3 inhibition (SENP selectivity assay); shares compounds with SENP7 block; purified caspase-3, Z-DEVD-aminoluciferin luminescence, 60 min; inhibition, % at 12.5 µM; hit rate 60% among 6,200; AID 488918;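 active = mean inhibition above about 50%, limit read from the data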
Target sequence (P42574 28-227 limits assumed): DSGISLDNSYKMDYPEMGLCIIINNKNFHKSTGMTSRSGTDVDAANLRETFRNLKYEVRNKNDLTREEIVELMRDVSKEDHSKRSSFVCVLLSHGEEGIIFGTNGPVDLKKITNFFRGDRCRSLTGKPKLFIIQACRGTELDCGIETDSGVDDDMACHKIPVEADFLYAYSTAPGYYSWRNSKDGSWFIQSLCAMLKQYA
SENP luc ctr: interferes with luciferase luminescence in SENP counter-screen; shares compounds with SENP7 block; Pre-incubated SENP8/Z-RLRGG-aminoluciferin, luciferase luminescence interference; inhibition, % at 12.5 µM; hit rate 39% among 6,200;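 active = mean inhibition above about 50% when retested at one dose, limit read from the data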
Of the large screens only hits and unclear results are named; the others gave an inactive call (follow-up assays come after a bar, where shown). Hits are enriched below; roughly 2.8% of the tested compounds scored in any of these assays.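 The calls were made as follows, unless noted: active = mean inhibition above about 50% in the one-dose retest (limit read from the data); inactive = the rest.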

Cc1ccc(C)c(S(=O)(=O)N2CCCCC2CCNC(=O)C(=O)NCc2ccco2)c1 (stereo not given)	none (no result: HSP90 refold inh)
O=C(Cc1cc(=O)[nH][nH]1)N/N=C/c1c(F)cccc1Cl	none
COc1ccc(CN2C(=O)Cc3c2nc(N)c2c(N)nc(N4CCCCC4)c(C#N)c32)cc1	SENP6 block 61 (no result: SENP8 block-2) | SENP8 confirm inactive | SENP6 conf inactive | SENP7 conf inactive | Casp3 SENP sel inactive | SENP luc ctr inactive
Cc1nn(Cc2ccccc2Cl)c(C)c1C(=O)NCCN1C(=O)S/C(=C\c2ccccc2)C1=O	SENP7 block 65.8 | SENP8 confirm inactive | SENP6 conf inactive | SENP7 conf inactive | Casp3 SENP sel inactive | SENP luc ctr inactive
O=[N+]([O-])c1ccccc1/C=N/Nc1nccnc1Cl	none
O=C(/C=C/c1ccc(Cl)cc1Cl)N1CCc2ccccc21	SENP8 block-1 51, SENP7 block 92, SENP6 block 70 | SENP8 confirm inactive | SENP6 conf inactive | SENP7 conf inactive | Casp3 SENP sel 64 | SENP luc ctr inactive
C[C@H](CO)N1C[C@H](C)[C@H](CN(C)S(=O)(=O)c2cccs2)Oc2ccc(NC(=O)Nc3ccc4c(c3)OCO4)cc2CC1=O	none (no result: HSP90 refold inh)
CC(=O)Nc1ccc(/C=C/c2noc(-c3ccccc3O)n2)cc1	SENP7 block 59 | SENP8 confirm inactive | SENP6 conf inactive | SENP7 conf inactive | Casp3 SENP sel inactive | SENP luc ctr inactive
O=Cc1c(Nc2cccc(C(F)(F)F)c2)nc2ccccn2c1=O	none
Oc1c(Br)cc(Br)cc1CNc1cccc2cccnc12	SENP8 block-1 91, SENP7 block 88, SENP6 block 85 | SENP8 confirm inactive | SENP6 conf inactive | SENP7 conf inactive | Casp3 SENP sel inactive | SENP luc ctr inactive
CC(/C=C1\SC(=S)N(NS(=O)(=O)c2ccccc2)C1=O)=C\c1ccccc1	SENP8 block-1 80, SENP6 block 96 | SENP8 confirm 92 | SENP6 conf 92 | SENP7 conf inactive | Casp3 SENP sel inactive | SENP luc ctr inactive
CCOC(=O)c1ccc(NC(=O)N2CCc3ccccc32)cc1	SENP8 block-1 77, SENP7 block 96, SENP6 block 91 | SENP8 confirm inactive | SENP6 conf 81 | SENP7 conf 95 | Casp3 SENP sel 76 | SENP luc ctr inactive
Nc1ccc(-c2nc3c(ccc4ccccc43)[nH]2)cc1	SENP6 block 59.3 | SENP8 confirm inactive | SENP6 conf inactive | SENP7 conf inactive | Casp3 SENP sel inactive | SENP luc ctr inactive
Cc1nn(C(C)C(=O)NCCc2ccccc2)c(=O)c2cc3occc3n12 (stereo not given)	none
O=C(NCCCO)/C(=C\c1ccco1)NC(=O)c1ccco1	none
O=C(Nc1cccc(Oc2ccc(C(=O)O)c(C(=O)O)c2)c1)c1ccc(-c2ccccc2)cc1	SENP6 block 71.7 | SENP8 confirm 51.2 | SENP6 conf inactive | SENP7 conf 64.3 | Casp3 SENP sel 50.5 | SENP luc ctr 68.2
O=C(CCc1ccccc1)NC(=S)NCc1ccco1	none
Cc1nn(CC#N)c(=O)n1-c1ccc(Cl)cc1	none
Cc1ccccc1C(=O)N/N=C/c1ccc([N+](=O)[O-])s1	none
O=[N+]([O-])c1ccc2oc(-c3ccccc3)nc2c1	SENP7 block 77 | SENP8 confirm inactive | SENP6 conf inactive | SENP7 conf inactive | Casp3 SENP sel inactive | SENP luc ctr inactive
c1ccn2c(c1)nc1c2nc2ccccn21	none
O=c1c(Cc2c(F)cccc2Cl)c(O)ccn1C1CC1	none
N#Cc1c(N)nc2c(c1-c1ccc(F)cc1)c(=O)nc1sccn12	none
Cc1cc(=O)oc(C)c1C(=O)Nc1ccc2ncccc2c1	none
Cc1nc2cc(NC(=O)c3ccc(Br)s3)ccc2s1	SENP7 block 70, SENP6 block 70 | SENP8 confirm inactive | SENP6 conf 51 | SENP7 conf 91 | Casp3 SENP sel inactive | SENP luc ctr inactive
COc1ccc(/C(N)=N/OC(=O)c2ccc3c(c2)OCO3)cc1OC	SENP8 block-1 75, SENP7 block 84, SENP6 block 83 | SENP8 confirm inactive | SENP6 conf inactive | SENP7 conf inactive | Casp3 SENP sel inactive | SENP luc ctr inactive
CCCN1C(=O)/C(=C/c2ccc(C)o2)SC1=Nc1ccc(OC)cc1	none
O=C(Nc1cccc([N+](=O)[O-])c1)c1ccc2c(c1)OCCO2	SENP8 block-1 63, SENP7 block 75, SENP6 block 72 | SENP8 confirm 68 | SENP6 conf 70 | SENP7 conf 93 | Casp3 SENP sel 72 | SENP luc ctr 80
Cc1c(N=Cc2ccc(O)c(Br)c2)cccc1[N+](=O)[O-]	none
Cc1ccc(-c2nc3cc(N)ccc3o2)c(C)c1	SENP8 block-1 69, SENP7 block 67, SENP6 block 83 | SENP8 confirm 58 | SENP6 conf 73 | SENP7 conf 92 | Casp3 SENP sel 55 | SENP luc ctr inactive
CCC(C)c1ccccc1O (stereo not given)	none (no result: HSP90 refold inh)
O=C1S/C(=C\c2ccc(O)c([N+](=O)[O-])c2)C(=O)N1c1ccccc1Cl	none
COc1ccc(CCNC(=O)CCn2c(SCC(=O)N3CCCC3)nc3ccccc3c2=O)cc1OC	SENP6 block 70.1 | SENP8 confirm inactive | SENP6 conf inactive | SENP7 conf inactive | Casp3 SENP sel inactive | SENP luc ctr inactive
Nc1ncc(Br)cc1N=Cc1ccccc1	SENP6 block 72 | SENP8 confirm inactive | SENP6 conf inactive | SENP7 conf inactive | Casp3 SENP sel inactive | SENP luc ctr inactive
Cc1ccc(-n2nc3c(n2)/C(=N/O)CC/C3=N\O)cc1	SENP8 block-1 66, SENP7 block 78 | SENP8 confirm inactive | SENP6 conf inactive | SENP7 conf inactive | Casp3 SENP sel inactive | SENP luc ctr inactive
COc1ccc2c(-c3cc4ccc(OCc5ccc(F)cc5)cc4oc3=O)cc(=O)oc2c1	none (no result: SENP8 block-1, SENP7 block, SENP6 block)
O=C(COc1ccccc1)OCC(=O)c1ccc(O)cc1O	none (no result: HSP90 refold inh)
CCC(C)Sc1cccc(-c2nc3cc(C)ccn3c2NCc2ccccc2)c1 (stereo not given)	none (no result: HSP90 refold inh)
CCN(CC)S(=O)(=O)c1cccc(C(=O)N[C@H](C(=O)Nc2nc3ccc(F)cc3s2)C(C)C)c1	none
Cc1ccc(NS(=O)(=O)c2cccc(C(=O)NC3CCN(Cc4ccccc4)CC3)c2)cc1	none (no result: HSP90 refold inh, SENP8 block-1, SENP7 block, SENP6 block)
